# Peg3 promoter: Peg3 promoter-driven luciferase inhibitors, primary screen, cell-based, HeLa, luciferase luminescence | HeLa PEG-Prom luciferase reporter, overnight | inhibition, % at 20 µM | 360,000 compounds, 1.7% hits | AID 588405, 2011;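 active = inhibition of at least 50% at 20 µM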
# TROY NFkB inh: inhibitors of TROY-driven NF-kB signaling, primary screen, Q293 LMP1-TROYcd cells, NF-kB luciferase, uHTS; Q293 LMP1-TROYcd NF-kB luciferase reporter, 4 h; inhibition, % at 10 µM; 360,000 compounds, 0.98% hits;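 active = compounds whose plate-normalised and pattern-corrected inhibition of the luciferase reporter signal at the single screening dose is 50% or more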
# KKLEB tox: cytotoxicity in KKLEB CF airway cells, primary screen, cytotoxicity control for CF NF-kB inhibitor project, cell-based, uHTS, fluorescence assay plates; KKLEB CF airway cells viability, ATPlite luminescence, overnight; active compounds read low; cells stimulated with P. aeruginosa culture filtrate; activity change (cytotoxicity), % at 5 µM; 360,000 compounds, 0.36% hits; AID 602141, 2011;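 active = corrected activity change at or below -50% at 5 µM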
# HIF-2a inh: HIF-2a reporter inhibitors, primary screen, luminescence, 786-0 RCC cells | 360,000 compounds, 0.72% hits | 786-0 RCC cells HIF-2a reporter, luciferase luminescence, overnight | inhibition, % at 18.8 µM;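 active = inhibition of the luminescence signal of 40% or more relative to plate controls, in a single-dose primary screen at 18.75 µM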
# TWEAK-Fn14 inh: inhibitors of TWEAK-Fn14 signaling, primary screen, luciferase reporter cells, uHTS | TWEAK-stimulated Fn14 reporter cells, luciferase luminescence, 8 h | inhibition, % at 10 µM | 360,000 compounds, 2% hits | AID 1159606, 2016; in the data active = inhibition above about 50%
# CF NFkB block: inhibitors of PAF-induced NF-kB signaling, primary screen, cell-based, GFP fluorescence, uHTS. inhibition, % at 5 µM. KKLEB NF-kB-GFP reporter, GFP fluorescence overnight. 360,000 compounds, 0.86% hits;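 active = at least 50% inhibition at 5 µM, scaled per plate between neutral and stimulator controls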;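 note: PAF is a Pseudomonas aeruginosa culture filtrate used as stimulus; plate controls were PAF-stimulated DMSO wells for no effect and unstimulated DMSO wells for full effect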
# Active calls of the source: *. Hits are enriched below; roughly 3.9% of the tested compounds scored in any of these assays.
SMILES,Peg3 promoter,TROY NFkB inh,KKLEB tox,HIF-2a inh,TWEAK-Fn14 inh,CF NFkB block
CC1NC(=O)NC1CCCCCC(=O)Nc1ccc(F)c(Cl)c1 (centres undefined),2,6,4,14,-3,-6
O=c1cc(-c2ccccc2Cl)oc2c(NS(=O)(=O)c3cc(Cl)cc(Cl)c3O)ccc(O)c12,43,68*,-15,0,65*,44
Cc1ccc(NC(=O)NC2CCCCC2)c(C)c1,-56,-47,-1,-6,-5,6
COc1ccc2oc(C(=O)Nc3nnc(C)s3)c(C)c2c1,-70,12,-26,-197,68*,-59
N/C(Cc1ccc(Cl)cc1)=N\OC(=O)c1ccc2ccccc2c1,105*,-36,9,-1,-154,17
CN(C(=O)CN1C(=O)S/C(=C\c2ccccc2Cl)C1=O)C1CCS(=O)(=O)C1 (centres undefined),35,-11,3,9,58*,-33
O=C(NCCCOC(=O)c1ccccc1)c1ccccc1,16,18,-7,11,-8,17
CCc1ccccc1NC1Nc2cc(C)nn2S1 (centres undefined),2,7,19,-1,57*,-31
Cc1ccc(NC(=O)NC2=NN(c3ccccc3)C(=O)/C2=C2/CCCN2C)cc1,-9,-46,-3,-51,-23,-25
Cc1cc(NCCCCCCCNc2cc(C)nc3cc([N+](=O)[O-])ccc23)c2ccc([N+](=O)[O-])cc2n1,102*,34,11,33,77*,7
COc1ccc(OCCCCn2c(CO)nc3ccccc32)cc1,8,11,-2,-4,69*,0
COc1ccc(OC)c2c(C)cc(N3CCCCCC3)nc12,9,-4,-1,5,103*,5
CCC(=O)Nc1ccc(Nc2nc(C)c([N+](=O)[O-])c(Nc3ccc(NC(=O)CC)cc3)n2)cc1,53*,6,-12,9,34,40
O=C(C[C@H]1C/C=C\CC[C@H](Cc2ccc(F)cc2)C(=O)O[C@@H](c2ccccc2)CNC1=O)N[C@@H](CO)Cc1ccccc1,66*,4,4,17,32,14
CCCCn1c(Cc2ccccc2)nnc1SCC(=O)Nc1cc(C)on1,9,-11,-19,3,3,-3
C/C(=N\NC(=O)CN1CCN(S(=O)(=O)c2ccc(C)cc2)CC1)c1cccnc1,-7,-12,-4,8,-18,4
O=C(/C=C/c1ccc([N+](=O)[O-])cc1)Nc1ncc([N+](=O)[O-])s1,-29,40,-52*,-78,66*,38
OCCN1CCN(CCCN2c3ccccc3Sc3ccc(C(F)(F)F)cc32)CC1,61*,8,-17,-4,-15,18
CCc1cc2c(=O)c(-c3ccc4c(c3)OCCO4)coc2c(CN2CCCCC2C)c1O (centres undefined),-78,72*,-31,-111,31,18
COc1ccc2cc(-c3cc(C(=O)OCC(=O)Nc4c(C)n(C)n(-c5ccccc5)c4=O)c4ccccc4n3)ccc2c1,-9,-49,-40,-76,60*,25
COc1ccc(Cn2c(=O)[nH]c3cc(C(=O)N4CCN(c5ccccc5OC)CC4)ccc3c2=O)cc1,16,31,-14,5,53*,-7
Cc1ccc(OC(C)C(=O)Nc2cccc(S(=O)(=O)N3CCCCCC3)c2)cc1 (centres undefined),17,7,-6,5,9,0
COc1ccc(N=Nc2c(N)nn(C)c2N)cc1,-289,-57,-7,-245,-9,-15
CCN(CC)S(=O)(=O)c1ccc(NC(=O)[C@@H](NC(=O)c2cc(OC)cc(OC)c2)C(C)C)cc1,30,21,-7,22,-10,14
CN(C)c1ccc(/C=C2\SC(N3CCCCC3)=NC2=O)cc1,-46,74*,-11,-55,83*,-16
COc1ccc(/C=C(\NC(=O)c2ccc(OC)cc2)C(=O)Nc2cccc(C(=O)O)c2)cc1,-14,-23,18,-18,-3,-4
O=C(N/N=C/c1ccncc1)c1ccccn1,-85,-15,8,-90,-13,15
Cc1cc2[nH]c3ccccc3c2c(C)n1,33,13,1,14,31,-48
CCOC(=O)c1nc(NNC(=O)c2ccc([N+](=O)[O-])cc2)sc1C,68*,34,9,-20,36,-10

# Screening results from PubChem.
